Screening data (PubChem BioAssay)
An excerpt weighted towards active compounds, which were near 3% of everything screened.
pPAFAH inh: pPAFAH enzyme inhibitors, primary screen, biochemical, fluorescence polarization, human; Platelet-activating factor acetylhydrolase (Homo sapiens), Q13093; inhibition, % at 3.39 µM; 330,000 tested, 1.5% active; recombinant pPAFAH, FP-rhodamine probe fluorescence polarization;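 active = inhibition above the mean inhibition across the screen plus 3 SD, cut at about 25% in these data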;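 also: inhibitors block binding of the rhodamine activity-based probe so polarization drops; 0% = enzyme with DMSO and 100% = wells lacking pPAFAH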
ATG4B inh: ATG4B protease inhibitors, primary screen, biochemical, fluorescence, uHTS; Cysteine protease ATG4B (Homo sapiens), Q9Y4P1; ATG4B cleavage of LC3-PLA2, NBD-HPC fluorescence, 1 h; inhibition, % at 8.33 µM; 340,000 tested, 0.51% active; in the data active = inhibition above about 40%
PAFAH1B2 FP inh: PAFAH1B2 enzyme inhibitors, primary screen, biochemical, fluorescence polarization, human; AID 492953, 2010; recombinant PAFAH1B2, FP-rhodamine activity probe; Platelet-activating factor acetylhydrolase IB subunit alpha2 (Homo sapiens), P68402; 340,000 tested, 1.2% active; inhibition, % at 3.39 µM;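 active = inhibition above the mean of all tested compounds plus 3 SD, cut at about 24% in these data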;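 also: 0% = enzyme with DMSO and 100% = wells lacking PAFAH1B2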
Target sequence (P68402 whole entry, looked up): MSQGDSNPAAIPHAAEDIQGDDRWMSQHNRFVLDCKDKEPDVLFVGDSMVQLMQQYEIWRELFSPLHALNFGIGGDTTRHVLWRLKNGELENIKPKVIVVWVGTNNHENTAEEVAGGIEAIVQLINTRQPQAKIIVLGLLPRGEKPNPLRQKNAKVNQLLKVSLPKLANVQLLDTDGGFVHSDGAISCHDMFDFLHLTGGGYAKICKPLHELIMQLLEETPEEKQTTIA
PAFAH2 FP inh: PAFAH2 enzyme inhibitors, primary screen, biochemical, fluorescence polarization, human; Platelet-activating factor acetylhydrolase 2, cytoplasmic (Homo sapiens), Q99487; recombinant PAFAH2, FP-rhodamine activity probe; inhibition, % at 3.39 µM; 340,000 tested, 0.99% active; AID 492956, 2010;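 active = inhibition above the mean over all tested compounds plus 3 SD, cut at about 30% in these data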;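 also: inhibitors block probe labeling of enzyme so polarization drops; 0% = enzyme with DMSO and 100% = wells lacking PAFAH2 protein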
DAGLB inh: DAGLB lipase inhibitors, primary screen, biochemical, fluorescence, HTS; 340,000 tested, 0.059% active; inhibition, % at 5.17 µM; HEK293T DAGLB membrane lysate, EnzChek fluorogenic substrate; AID 504411, 2011; in the data active = inhibition above about 34%;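 also: 0% = enzyme with vehicle and 100% = wells lacking enzyme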
PAFAH1B3 FP inh: PAFAH1B3 enzyme inhibitors, primary screen, biochemical, fluorescence polarization, human; recombinant PAFAH1B3, FP-rhodamine probe; inhibition, % at 3.39 µM; 340,000 tested, 0.28% active; AID 492972, 2010;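 active = inhibition above the screen-wide average of all tested compounds plus 3 SD, cut at about 25% in these data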;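 also: 0% = enzyme with DMSO only and 100% = wells lacking PAFAH1B3 protein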
Target sequence (Q15102 whole entry, looked up): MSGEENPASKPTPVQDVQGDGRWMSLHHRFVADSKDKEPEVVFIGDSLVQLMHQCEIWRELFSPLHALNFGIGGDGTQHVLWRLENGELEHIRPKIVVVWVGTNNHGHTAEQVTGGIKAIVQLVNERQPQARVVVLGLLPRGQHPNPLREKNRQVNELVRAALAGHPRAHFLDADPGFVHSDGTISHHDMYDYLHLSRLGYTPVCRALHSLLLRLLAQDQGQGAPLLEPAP
PAFAH2 FP conf: PAFAH2 enzyme inhibitors, confirmation, biochemical, fluorescence polarization, human; shares compounds with PAFAH2 FP inh; inhibition, % at 3.39 µM; 2,300 tested, 65% active; recombinant PAFAH2, FP-rhodamine activity probe; AID 493030, 2011;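 active = mean inhibition over three repeats above a set limit taken from the earlier primary screen, cut at about 30% in these data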;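 also: inhibitor blocks binding of rhodamine activity probe so polarization falls; 0% = enzyme with DMSO and 100% = wells lacking PAFAH2 protein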
* hit, by the source's call; · = no result given.

SMILES	pPAFAH inh	ATG4B inh	PAFAH1B2 FP inh	PAFAH2 FP inh	DAGLB inh	PAFAH1B3 FP inh	PAFAH2 FP conf
Cc1ccc(C)c(NC(=O)COc2coc(CN3CCc4ccccc43)cc2=O)c1	7.2	6.6	1.4	-1.3	3.1	5.7	·
Cc1ccc(S(=O)(=O)N(CC(=O)Nc2ccccc2C(=O)O)c2cccc(Cl)c2C)cc1	-5.2	25.7	10.1	31.5*	12.8	-9.6	28.5
O=C1CC(N2CCN(c3ncccn3)CC2)C(=O)N1CCc1ccccc1 (stereo not drawn)	5.5	-5.2	-2.9	8.7	-0.6	10.8	·
O=C(O)/C=C/C(=O)NCCNc1ncc(C(F)(F)F)cc1Cl	6.1	2.9	5.8	54.4*	-1.9	1.5	38.1*
C=CCOc1ccc(/C=C/C(=O)OCC(=O)NCc2cccs2)cc1	4.4	5.7	-2.1	38.1*	-7.9	-1.5	41.0*
O=C(COC(=O)c1cccc(S(=O)(=O)N2CCCCCC2)c1)Nc1ccccc1	·	-2.7	-0.8	65.6*	-3.6	4.6	60.5*
COc1cc(/C=C/C(=O)OCC(=O)Nc2cc(C)on2)ccc1OCC#N	·	-5.3	9.8	26.0	0.9	7.2	·
CN(C(=O)COC(=O)c1ccc(Cl)c(S(=O)(=O)N2CCCCC2)c1)C1(C#N)CCCCC1	1.5	0.8	1.1	30.3*	-1.4	3.3	15.2
Cc1ccc2ncnc(NCCC(=O)O)c2c1	-4.1	6.4	2.5	5.2	-3.2	8.9	·
Cc1ccccc1NC(=O)CSc1nnc(CNC(=O)c2ccco2)n1C	-1.1	-1.5	5.3	1.4	0.4	3.7	·
Cc1cc([N+](=O)[O-])cc(/C=N/n2c(C)nc3ccccc3c2=O)c1O	10.8	24.6	1.7	11.3	5.9	12.7	·
COc1cc(/C=C/C(=O)OCC(=O)NCc2cccs2)ccc1OCC#N	5.8	-7.8	1.5	52.6*	-3.5	-2.0	52.0*
COc1cccc(/C=C/C(=O)OCC(=O)NCc2ccco2)c1OC	9.5	-5.0	0.3	65.6*	-5.5	7.1	53.2*
O=C(CSc1ncccc1C(=O)O)NC1CCCCC1	3.7	-8.0	3.6	0.2	-1.9	-5.0	·
O=C(CC12CC3CC(CC(C3)C1)C2)NCO	-0.7	0.3	2.7	-2.5	-2.1	-0.9	·
O=C(Nc1ccccc1C(=O)NCCc1ccccc1)c1cnccn1	-0.1	-8.3	9.8	32.2*	1.4	11.0	8.4
CC(=O)Oc1ccccc1/C=C/c1nc2ccccc2c(=O)o1	1.9	32.6	4.3	86.5*	1.4	5.4	70.1*
Cc1ccc(Nc2cc(C)nc3nnnn23)cc1	-2.0	-4.7	-1.3	0.0	0.2	0.8	·
COc1cc(C(=O)OCC(=O)Nc2cc(C)on2)c([N+](=O)[O-])cc1OC	1.4	-8.0	-0.4	36.9*	3.5	3.8	23.9
CCn1cc(C(=O)OCC(=O)NCc2ccccc2Cl)c(=O)c2ccc(C)nc21	2.9	9.0	-0.4	35.3*	-0.3	2.8	22.9
CSCCC(NS(=O)(=O)c1ccc(Cl)c(Cl)c1)C(=O)O (stereo not drawn)	-9.0	-9.2	13.4	68.0*	2.5	3.1	70.8*
COc1cc(CC(=O)Nc2ccc(Cl)c(C(F)(F)F)c2)cc(OC)c1OC	0.7	-1.9	-1.7	-4.4	-3.0	8.8	·
CCN(CC(=O)NCCC1=CCCCC1)S(=O)(=O)c1ccccc1	3.2	1.6	6.3	1.6	-0.6	0.5	·
COc1ccc(Br)c(C(=O)OCC(=O)NC2CCCCCC2)c1	14.0	2.5	-0.3	77.4*	-4.9	7.2	60.0*
Cc1ccc(C(=O)NCC(=O)OCC(=O)NC(C)c2ccccc2)s1 (stereo not drawn)	-6.3	-1.0	-0.2	6.8	-0.4	4.0	·
SMILES	pPAFAH inh	ATG4B inh	PAFAH1B2 FP inh	PAFAH2 FP inh	DAGLB inh	PAFAH1B3 FP inh	PAFAH2 FP conf
COc1ccc(C(=O)Nc2cc(Cl)ccc2OC(=O)c2ccc(OC)cc2)cc1	2.2	-4.7	-0.2	45.0*	-3.5	2.5	35.3*
Cc1ccc(S(=O)(=O)n2nc(OC(=O)c3c(F)cccc3Cl)cc2N)cc1	3.6	2.0	14.6	33.5*	-3.2	9.3	11.7
CCCCN(Cc1ccccc1)C(=O)CCN1C(=O)C2C3C=CC(C3)C2C1=O (stereo not drawn)	2.8	-3.6	5.2	-50.6	-0.1	4.7	·
Cc1nc(-c2ccc3c(c2)CCC(=O)N3)cs1	-3.5	3.3	6.2	4.1	-0.1	3.6	·
O=C(COC(=O)/C=C/c1ccccc1)NCC1CCCO1 (stereo not drawn)	10.5	-9.2	2.9	37.2*	0.7	-0.8	22.7
Cn1cc(C=C2C(=O)OC3(CCCCC3)OC2=O)c2ccccc21	5.9	9.7	15.7	46.0*	-8.8	6.6	45.6*
CCCCCCCN1CCC(=O)N([C@H](CO)c2ccccc2)CC1	-1.6	-4.3	-5.9	4.9	0.0	-2.0	·
CC(NC(=O)C1CCCN1S(=O)(=O)c1cccc2nsnc12)c1ccccc1 (stereo not drawn)	-2.2	1.0	2.8	2.8	-0.6	6.5	·
CC(C)C[C@H]1CNC(=S)N1CC1CCN(CC2CCC(C(C)(C)C)CC2)CC1 (stereo partly drawn)	·	0.6	5.1	-6.5	-0.6	4.3	·
C#C[C@]1(O)CC[C@H]2[C@@H]3CCc4cc(OC)ccc4[C@H]3CC[C@@]21C	-2.7	-11.4	-0.6	25.8	-3.3	9.7	·
COc1ccc(N(CC(=O)NCc2ccco2)S(C)(=O)=O)cc1OC	-7.2	-2.5	3.0	9.3	1.1	-1.6	·
COCC#Cc1ccc2c(c1)O[C@@H](CN(C)S(=O)(=O)c1cccc(F)c1)[C@@H](C)CN([C@H](C)CO)S2(=O)=O	·	·	·	·	-3.1	·	·
CCN(c1ccc(NC(=O)COC(=O)c2ccc(C)c(S(=O)(=O)N3CCOCC3)c2)cc1)C(C)C	14.4	-14.6	0.9	38.9*	1.9	-2.8	22.6
COc1cccc(/C=C/C(=O)OCC(=O)NCC2CCCCC2)c1OC	8.1	-1.0	-0.5	79.5*	-7.5	4.5	79.0*
O=C(COC(=O)c1ccc2c(c1)OCCO2)NCCc1ccccc1	12.0	-0.7	3.7	45.6*	1.6	7.0	41.4*
CCOc1ccc2oc(C(=O)OCC(=O)NC3CCCC3)c(C)c2c1	14.1	-7.5	2.8	55.4*	-4.4	0.7	31.6*
